Several values for one entry are separate records, joined by “and”; a condition that tells them apart may be missing. Equal entries are not always repeated. Inconclusive results are not listed. Where a structure was tested more than once in an assay, its records may differ in their call. Activity calls are given as the source filed them. Calls come from the whole dose curve; as a rule, active = well fitted curve in the direction sought with a large enough effect; inconclusive = small, poorly fitted or top-dose-only effect, or another doubt; inactive = no such curve, though single readings can be large; an effect the other way counts as inactive or inconclusive.
Potency is the fitted concentration of half-maximal effect.

A short description of one test: Viability qHTS for spleen associated tyrosine kinase inhibitor (SYKi) drug resistant MV4-11 cells (AID 1963824). Note: nearly all actives have a fitted effect of over 35% in size. Particulars: SYKi-resistant MV4-11 viability, CellTiter-Glo, 72 h; series mostly up to 45 µM. In outline:
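CellTiter-Glo luminescence, read 10 min after reagent addition, reports viability after a 72 hr compound exposure. Cells are an MV4-11 line made resistant to SYK inhibition, seeded at 500 per well onto compound-containing plates.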
(Quantitative high-throughput screening tests each substance at several concentrations.)
In the case of `Clc1cc2c(NC3CCCC3)nnc(-c3ccncc3)c2cc1Cl`, the Potency is 13.2 µM (active).

`Cc1cccc(/C=N/Nc2cc(N3CCOCC3)nc(OCCc3ccccn3)n2)c1`: the Potency is 0.296 µM (active).

`N#C/C(=C1/SC[C@@H](c2ccc(Cl)cc2Cl)S1)n1ccnc1`: the Potency was 13.3 µM (active).

In the case of `COC(=O)C1=C(C)NC(COC(N)=O)=C(C(=O)OC(C)C)C1c1cccc(Cl)c1Cl` (stereo not given), the Potency is 14.6 µM (active).

As for `COc1ccc([C@@H]2Sc3ccccc3N(CCN(C)C)C(=O)[C@@H]2OC(C)=O)cc1`, the Potency was 7.5 µM (active) and inactive.

`Cn1cc(-c2cnn3c(N)c(Br)c(C4CCCNC4)nc23)cn1` (stereo not given): the Potency is 0.461 µM (active).

In the case of `Cc1ccc2c(Br)cc(Br)c(O)c2n1`, the Potency was 11.9 µM (active).

On to `Cc1cc(F)c(C(=O)Nc2cccc(-c3nncn3C(C)C)n2)cc1-n1cnc(C2CC2)c1`, for which the Potency was 5.25 µM (active).

As for `O=C(NCc1ccc(S(=O)(=O)c2cccc(C(F)(F)F)c2)cc1)c1cnc2[nH]ncc2c1`, the Potency is 0.0105 µM (active).

On to `CCC(=O)N1CCOc2c(cc(-c3cc(OC)cc(OC)c3)cc2C(=O)N[C@H]2CCCN(C)C2)C1`, for which the Potency is 9.34 µM (active).

As to `C=CC(=O)N1CCC(Oc2cc3c(Nc4ccc(Cl)c(Cl)c4F)ncnc3cc2OC)CC1`, the Potency was 4.68 µM (active).

In the case of `O=C(/C=C/c1ccc2ccc(C(F)(F)F)cc2n1)c1ccncc1`, the Potency is 0.934 µM (active).

Regarding `COC1CCN(C(=O)c2cc(Cc3n[nH]c(=O)c4ccccc34)ccc2F)CC1`, the Potency is 14.8 µM (active).

Consider `CCC[C@H](NC(=O)/C(C#N)=C/c1cccc(Br)n1)c1ccccc1`, for which the Potency is 2.35 µM (active).

For the compound `CN(C)/C(N)=N/C(=N)N`, the Potency entry was “inactive”.

Turning to `CC(=O)Nc1cccc(O)c1`, the Potency result is “inactive”.

Take `CCCCOC(=O)c1ccc(O)cc1`: the Potency result was “inactive”.

As for `COc1ccc(-c2oc3ncnc(N)c3c2-c2ccc(NC(=O)Nc3cc(C(F)(F)F)ccc3F)cc2)cc1`, the Potency is 103 nM (active) and 166 nM (active).

On to `O=C(CCN1CCC(c2ccccc2)C1)c1ccc2c(c1)OCCO2` (stereo not given), for which the Potency was 10.6 µM (active).

With `COc1ccccc1C(=O)Nc1cc2c(cc1N1CCCCC1)n(C)c(=O)n2C`, the Potency is 14.8 µM (active).

Consider `CCCCCCCCCCCCCCCC[n+]1ccccc1`, for which the Potency is 0.668 µM (active).

Consider `N[C@@H]1CN(c2c(F)cc3c(=O)c(C(=O)O)cn([C@@H]4C[C@@H]4F)c3c2Cl)CC12CC2`, for which the Potency entry was “inactive”.

As for `CC/C(=C(/CC)c1ccc(O)cc1)c1ccc(O)cc1`, the Potency is 18.6 µM (active).

In the case of `Cc1c(C)n(Cc2ccccc2)c2ccc(C(=O)OCCN(C)C)cc12`, the Potency was 11.9 µM (active).

As for `Cn1cc(C2=C(c3cn(C)c4cc([N+](=O)[O-])ccc34)C(=O)NC2=O)c2ccccc21`, the Potency was 0.372 µM (active).

Consider `O=C(O)C(Cc1cc(I)c(O)c(I)c1)c1ccccc1` (stereo not given), for which the Potency entry is “inactive”.

Turning to `Cn1ncc2cc(-c3cnc(N)c(Cl)c3N3CCC4(CCNC4=O)CC3)ccc21`, the Potency is 2.59 µM (active) and 2.95 µM (active).

For `C[C@]12CC[C@@H]3c4ccc(O)cc4CC[C@H]3[C@@H]1CC[C@@H]2O`, the Potency is 14.8 µM (active).

Consider `CC(=O)OCC(=O)[C@@]1(O)[C@H](OC(C)=O)C[C@H]2[C@@H]3CCC4=CC(=O)C=C[C@]4(C)[C@@]3(F)[C@@H](O)C[C@@]21C`, for which the Potency result is “inactive”.

With `COC[C@@H](c1ccc(C(F)(F)F)cc1)N1CCN(C2(C)CCN(C(=O)c3c(C)ncnc3C)CC2)C[C@@H]1C`, the Potency is 18.6 µM (active).

In the case of `Oc1cc(O)c2c(c1)O[C@H](c1ccc(O)c(O)c1)[C@H](O)C2`, the Potency result is “inactive”.

Consider `O=C1Nc2ccc(I)cc2/C1=C/c1cc(Br)c(O)c(Br)c1`, for which the Potency is 14.8 µM (active).

Take `CN(C)CCNC(=O)NC[C@H]1CC[C@@H]2[C@H](O1)c1cc(C(F)(F)F)ccc1N[C@H]2c1ccccc1`: the Potency was 0.132 µM (active).

Consider `CCCNC(C)(C)COC(=O)c1ccccc1`, for which the Potency entry was “inactive”.

Take `CCNC(=O)C#Cc1ccc2c(C(=Nc3ccc(CN(C)C)cc3)c3ccccc3)c(O)[nH]c2c1`: the Potency is 0.0317 µM (active).

In the case of `CN(C)C(=O)C(CCN1CCC(O)(c2ccc(Cl)cc2)CC1)(c1ccccc1)c1ccccc1`, the Potency is 15 µM (active) and 10.5 µM (active).

`Oc1ccc(CCNCCCCCCNCCc2ccccc2)cc1O`: the Potency was 21.1 µM (active).

As to `Oc1ccc(O)cc1`, the Potency is 13.3 µM (active).

For `CCOc1cc2ncc(C#N)c(Nc3ccc(OCc4ccccn4)c(Cl)c3)c2cc1NC(=O)/C=C/CN(C)C`, the Potency was 224 nM (active) and 525 nM (active).

With `Nc1nc(N)c(-c2ccccc2)s1`, the Potency entry is “inactive”.

The next test can be described thus: Cellular viability qHTS for adrenocortical cancer (ACC) cell line NCI-H295R (AID 1963990). Note: nearly all actives have a fitted effect of over 60% in size. The conditions noted are these: CellTiter-Glo ATP luminescence, 48 h; series mostly up to 46.1 µM. An outline of the steps: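 Viability of NCI-H295R after 48 h of treatment (final up to 46 uM) measured through cellular ATP luminescence.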
As to `Clc1cc2c(NC3CCCC3)nnc(-c3ccncc3)c2cc1Cl`, the Potency result was “inactive”.

With `Cc1cccc(/C=N/Nc2cc(N3CCOCC3)nc(OCCc3ccccn3)n2)c1`, the Potency is 28.2 µM (active).

`N#C/C(=C1/SC[C@@H](c2ccc(Cl)cc2Cl)S1)n1ccnc1`: the Potency result is “inactive”.

`COC(=O)C1=C(C)NC(COC(N)=O)=C(C(=O)OC(C)C)C1c1cccc(Cl)c1Cl` (stereo not given): the Potency was 20.6 µM (active).

In the case of `COc1ccc([C@@H]2Sc3ccccc3N(CCN(C)C)C(=O)[C@@H]2OC(C)=O)cc1`, the Potency result was “inactive”.

On to `Cn1cc(-c2cnn3c(N)c(Br)c(C4CCCNC4)nc23)cn1` (stereo not given), for which the Potency entry is “inactive”.

As to `Cc1ccc2c(Br)cc(Br)c(O)c2n1`, the Potency was 1.64 µM (active).

For `Cc1cc(F)c(C(=O)Nc2cccc(-c3nncn3C(C)C)n2)cc1-n1cnc(C2CC2)c1`, the Potency was 14.1 µM (active).

Consider `O=C(NCc1ccc(S(=O)(=O)c2cccc(C(F)(F)F)c2)cc1)c1cnc2[nH]ncc2c1`, for which the Potency is 0.0178 µM (active).

Regarding `CCC(=O)N1CCOc2c(cc(-c3cc(OC)cc(OC)c3)cc2C(=O)N[C@H]2CCCN(C)C2)C1`, the Potency entry was “inactive”.

Consider `C=CC(=O)N1CCC(Oc2cc3c(Nc4ccc(Cl)c(Cl)c4F)ncnc3cc2OC)CC1`, for which the Potency is 25.1 µM (active).

`O=C(/C=C/c1ccc2ccc(C(F)(F)F)cc2n1)c1ccncc1`: the Potency is 4.47 µM (active).

Turning to `COC1CCN(C(=O)c2cc(Cc3n[nH]c(=O)c4ccccc34)ccc2F)CC1`, the Potency result was “inactive”.

`CCC[C@H](NC(=O)/C(C#N)=C/c1cccc(Br)n1)c1ccccc1`: the Potency is 12.6 µM (active).

In the case of `CN(C)/C(N)=N/C(=N)N`, the Potency result is “inactive”.

For `CC(=O)Nc1cccc(O)c1`, the Potency result is “inactive”.

Turning to `CCCCOC(=O)c1ccc(O)cc1`, the Potency entry is “inactive”.

Consider `COc1ccc(-c2oc3ncnc(N)c3c2-c2ccc(NC(=O)Nc3cc(C(F)(F)F)ccc3F)cc2)cc1`, for which the Potency entry was “inactive”.

Take `O=C(CCN1CCC(c2ccccc2)C1)c1ccc2c(c1)OCCO2` (stereo not given): the Potency is 6.51 µM (active).

Consider `COc1ccccc1C(=O)Nc1cc2c(cc1N1CCCCC1)n(C)c(=O)n2C`, for which the Potency result was “inactive”.

On to `CCCCCCCCCCCCCCCC[n+]1ccccc1`, for which the Potency was 5.8 µM (active).

Consider `N[C@@H]1CN(c2c(F)cc3c(=O)c(C(=O)O)cn([C@@H]4C[C@@H]4F)c3c2Cl)CC12CC2`, for which the Potency entry was “inactive”.

Consider `CC/C(=C(/CC)c1ccc(O)cc1)c1ccc(O)cc1`, for which the Potency was 3.66 µM (active) and 8.91 µM (active).

As for `Cc1c(C)n(Cc2ccccc2)c2ccc(C(=O)OCCN(C)C)cc12`, the Potency was 23.1 µM (active).

For the compound `Cn1cc(C2=C(c3cn(C)c4cc([N+](=O)[O-])ccc34)C(=O)NC2=O)c2ccccc21`, the Potency was 0.178 µM (active).

Turning to `O=C(O)C(Cc1cc(I)c(O)c(I)c1)c1ccccc1` (stereo not given), the Potency entry was “inactive”.

With `Cn1ncc2cc(-c3cnc(N)c(Cl)c3N3CCC4(CCNC4=O)CC3)ccc21`, the Potency entry was “inactive”.

Turning to `C[C@]12CC[C@@H]3c4ccc(O)cc4CC[C@H]3[C@@H]1CC[C@@H]2O`, the Potency is 7.94 µM (active).

As for `CC(=O)OCC(=O)[C@@]1(O)[C@H](OC(C)=O)C[C@H]2[C@@H]3CCC4=CC(=O)C=C[C@]4(C)[C@@]3(F)[C@@H](O)C[C@@]21C`, the Potency entry is “inactive”.

With `COC[C@@H](c1ccc(C(F)(F)F)cc1)N1CCN(C2(C)CCN(C(=O)c3c(C)ncnc3C)CC2)C[C@@H]1C`, the Potency entry was “inactive”.

With `Oc1cc(O)c2c(c1)O[C@H](c1ccc(O)c(O)c1)[C@H](O)C2`, the Potency result was “inactive”.

In the case of `O=C1Nc2ccc(I)cc2/C1=C/c1cc(Br)c(O)c(Br)c1`, the Potency entry was “inactive”.

With `CN(C)CCNC(=O)NC[C@H]1CC[C@@H]2[C@H](O1)c1cc(C(F)(F)F)ccc1N[C@H]2c1ccccc1`, the Potency is 0.891 µM (active).

Regarding `CCCNC(C)(C)COC(=O)c1ccccc1`, the Potency entry was “inactive”.

Take `CCNC(=O)C#Cc1ccc2c(C(=Nc3ccc(CN(C)C)cc3)c3ccccc3)c(O)[nH]c2c1`: the Potency is 2.85 µM (active).

For the compound `CN(C)C(=O)C(CCN1CCC(O)(c2ccc(Cl)cc2)CC1)(c1ccccc1)c1ccccc1`, the Potency is 1.84 µM (active) and 28.2 µM (active).

Take `Oc1ccc(CCNCCCCCCNCCc2ccccc2)cc1O`: the Potency was 16.4 µM (active).

Turning to `Oc1ccc(O)cc1`, the Potency result was “inactive”.

For `CCOc1cc2ncc(C#N)c(Nc3ccc(OCc4ccccn4)c(Cl)c3)c2cc1NC(=O)/C=C/CN(C)C`, the Potency is 2 µM (active).

For the compound `Nc1nc(N)c(-c2ccccc2)s1`, the Potency result is “inactive”.

For the origin of these results see PubChem BioAssay (NCATS).
